From ChEMBL document CHEMBL4513146, “CO-ADD screening of Karazin Kharkiv National University (Ukraine) compounds”
Measured potencies and affinities stand elsewhere.

test system: Staphylococcus aureus; conditions: Concentration 32 ug.mL-1;; ASSAY_TEST Inhibition of Bacterial Growth; detection method Absorption (OD600); MEDIA CAMHB; plate type 384well; NBS; CORNING #3640; time 18 hr

Point of comparison: `Cc1cc2nn(CC(=O)Nc3cc(F)ccc3F)c(=O)n2c(Nc2ccc(C)c(F)c2)n1`, Inhibition 0.88%. Against it:
- CCOc1ccc(N(Cc2ccccc2)S(=O)(=O)c2ccc3nncn3c2)cc1 — lower, -0.89%
- COc1ccc(Cl)cc1NC(=O)CSc1nc2ccccc2n2c(C(C)C)nnc12 — lower, -6.36%
- O=c1c2nnc(SCc3ccccc3Cl)n2ccn1-c1ccc(F)cc1 — higher, 8.27%
- Cc1cccc(NC(=O)Cn2nc3c(SC4CCCCC4)nccn3c2=O)c1C — higher, 2.67%
- CCc1cccc(NC(=O)Cn2nc3c(SCc4ccc(Cl)cc4)nccn3c2=O)c1 — lower, -8.25%
- Cc1ccc(CSc2nnc3c(=O)n(-c4ccc(Br)cc4)ccn23)cc1 — higher, 13.68%
- Cc1oc(-c2cccc(Cl)c2)nc1CSc1nc2ccccc2n2c(C(C)C)nnc12 — higher, 3.52%
- CCc1nnc2ccc(S(=O)(=O)N(Cc3ccc(OC)cc3)c3cccc(F)c3)cn12 — lower, -1.45%
- Cc1ccc(Oc2nccn3c(=O)n(CC(=O)Nc4ccc(Br)cc4F)nc23)cc1 — higher, 5.87%
- Cc1cccc(CN(c2ccc(C(C)C)cc2)S(=O)(=O)c2cccn3c(C)nnc23)c1 — higher, 5.76%
- COc1ccc(-c2cc3c4nn(CC(=O)Nc5ccc(F)cc5)c(=O)n4ccn3n2)cc1 — lower, -1.37%
- COc1ccc(CNC(=O)CCc2nnc3ccc(-c4ccccc4)nn23)cc1OC — higher, 1.5%
- Cc1nnc2ccc(S(=O)(=O)N(Cc3ccccc3)c3ccc(F)cc3)cn12 — lower, -4.97%
- CCCCn1c(=O)c2sccc2n2c(=O)n(CC(=O)N(C)c3ccccc3)nc12 — lower, -8.63%
